Experiment [1] is described as follows: blockers of polyQ-driven CASP3 activation – cell-based (AID 1583). The note with it: polyglutamine-induced caspase-3 activation, cell assay; stronger effect = higher value;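 tested at 10 µM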.
Experiment [2] in a line: yeast 75Q aggregation reduction – 75Q-TubU reporter (AID 1593). As to conditions: Yeast 75Q polyglutamine aggregation reporter.
Experiment [3] in a line: restoration of touch response, mutant HTT neurons – whole organism, C. elegans mechanosensory neurons, N-terminal huntingtin (AID 1599). As to conditions: C. elegans polyQ-huntingtin mechanosensory neurons, stronger effect = higher value.
The nature of experiment [4]: blockers of cytochrome c efflux from mitochondria – biochemical, purified mitochondria (AID 1603).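 Note: mouse liver mitochondria challenged with calcium chloride; signal normalized to the plate average as 100%.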 As to conditions: stronger effect = lower value.
Experiment [5] is described as follows: polyglutamine aggregate formation blockers (AID 1604). As to conditions: polyglutamine-induced protein aggregation inhibition assay; stronger effect = higher value; tested at 2.5 µM.
The nature of experiment [6]: glutamate transport activators, MN-1 cells, MN-1 cell line (AID 1612).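 Note: tested at 1 µM final; 0% = mean of DMSO vehicle wells on each plate; positive means more glutamate uptake than control and negative means less.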 The note with it: MN-1 motor neuron cells, stronger effect = higher value.
Experiment [7] can be described thus: 75Q-TubH aggregate inhibition, S. cerevisiae, yeast (AID 1616). The note with it: S. cerevisiae 75Q-TubH polyglutamine aggregation suppression; stronger effect = higher value.
Experiment [8] can be described thus: compounds altering viability of human ES cells (AID 493140).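 Note: cells exposed to compounds for four days before counting.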 As to conditions: human embryonic stem cell survival screen; stronger effect = higher value.
Experiment [9] in a line: signal quenchers or enhancers, Cy5 substrate/SSB – biochemical, NIH Clinical Collection, E. coli SSB, artefact control for HCV NS3 helicase inhibitor project (AID 743268). The note with it: Cy5-oligo bound E. coli SSB, fluorescence interference.
The test system of experiment [10] is Hepatitis C virus NS3 helicase. The experiment is described as follows: blockers of NS3h binding to DNA – biochemical, fluorescence polarization, NIH Clinical Collection, primary screen (AID 743270). The note with it: NS3 helicase binding to Cy5-dT15 DNA, stronger effect = higher value, concentration not given here.
Experiment [11] addresses Single-stranded DNA-binding protein (Escherichia coli (strain K12)) (UniProt P0AGE0). The experiment is described as follows: SSB-ssDNA binding inhibitors – biochemical, fluorescence polarization, NIH Clinical Collection, counter-screen for HCV NS3 helicase inhibitor project (AID 743271; in the data active = inhibition above about 28%). The note with it: E. coli SSB-DNA binding, stronger effect = higher value, concentration not given here.

Experiment [12] can be described thus: compounds distorting NS3 helicase fluorescence signal – biochemical, NIH Clinical Collection, artefact control for HCV NS3 helicase inhibitor project (AID 743272).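 Note: HCV NS3 helicase with a Cy5 labelled single stranded DNA probe.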 The note with it: fluorescence interference counterscreen, HCV NS3 helicase assay; stronger effect = lower value.
The nature of experiment [13]: modulation of C. elegans fzo-1 (AID 1259413).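 Note: fzo-1 mutant C. elegans worms in liquid wells.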 The note with it: C. elegans fzo-1 modulator screen, mean read-out; stronger effect = higher value.
Experiment [14] has as its target Mitogen-activated protein kinase 7 (Homo sapiens) (UniProt Q13164). The experiment is described as follows: Gal4-ERK5 driven luciferase induction – cell-based, HTS, primary screen (AID 1508626;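 active = luciferase signal above three times the same-plate solvent-only control wells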;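 note: luciferase driven by Gal4-ERK5 fusion binding five Gal4 sites before minimal TATA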). The note with it: HeLa Gal4-ERK5 transactivation, 18 h, at 5 µM, stronger effect = higher value.
A short description of experiment [15]: galactose survival enhancers in mitochondrial complex I cybrids – cell-based, galactose medium, ATP luminescence, primary screen (AID 1645843;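 active = z-score of at least 1.8 in each of two replicates, scored against plate mean and spread of sample wells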;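 note: positive z means more ATP and so rescue of galactose-driven cybrid death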). As to conditions: complex I mutant cybrid cells, 72 h, stronger effect = higher value.
For the next experiment, the system named is R275C/beta1. Briefly: BK channel mutant inhibitors and activators – cell-based, U2OS BacMam, thallium flux, beta subunits, selectivity assay, profiling panel (AID 1259406;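 active = thallium flux through the channel raised or lowered by more than 3 SD from vehicle-only wells, actives on both sides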;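 note: initial slope of Thallos dye fluorescence rise after thallium is added; log ratio against the mean of 0.3% DMSO vehicle wells on the same plate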). As to conditions: U2OS BacMam BK variants, at 30 µM.
The test system of another experiment is R275C/beta2Delta. The experiment is described as above. As to conditions: U2OS BacMam BK variants, at 30 µM.
The test system of another experiment is R275C/beta4. The description is as above. As to conditions: U2OS BacMam BK variants, at 30 µM.
In another experiment the test system is R275C/Slo1WT/beta2. The experiment is described as above. As to conditions: U2OS BacMam BK variants, at 30 µM.

Values joined by “and” are separate entries in the source; they are usually repeats but may differ in a detail not shown here. Equal values may be shown once. For part of these data: Potency and affinity values are given separately. The source holds several records for some structures; these can differ, active in one and inactive in another. Active and inactive are the calls of the source. Unless noted, the rule behind the calls is not given here.

Mitogen-activated protein kinase 7 (Homo sapiens), sequence (Q13164 whole entry, looked up, the tested form may be a part): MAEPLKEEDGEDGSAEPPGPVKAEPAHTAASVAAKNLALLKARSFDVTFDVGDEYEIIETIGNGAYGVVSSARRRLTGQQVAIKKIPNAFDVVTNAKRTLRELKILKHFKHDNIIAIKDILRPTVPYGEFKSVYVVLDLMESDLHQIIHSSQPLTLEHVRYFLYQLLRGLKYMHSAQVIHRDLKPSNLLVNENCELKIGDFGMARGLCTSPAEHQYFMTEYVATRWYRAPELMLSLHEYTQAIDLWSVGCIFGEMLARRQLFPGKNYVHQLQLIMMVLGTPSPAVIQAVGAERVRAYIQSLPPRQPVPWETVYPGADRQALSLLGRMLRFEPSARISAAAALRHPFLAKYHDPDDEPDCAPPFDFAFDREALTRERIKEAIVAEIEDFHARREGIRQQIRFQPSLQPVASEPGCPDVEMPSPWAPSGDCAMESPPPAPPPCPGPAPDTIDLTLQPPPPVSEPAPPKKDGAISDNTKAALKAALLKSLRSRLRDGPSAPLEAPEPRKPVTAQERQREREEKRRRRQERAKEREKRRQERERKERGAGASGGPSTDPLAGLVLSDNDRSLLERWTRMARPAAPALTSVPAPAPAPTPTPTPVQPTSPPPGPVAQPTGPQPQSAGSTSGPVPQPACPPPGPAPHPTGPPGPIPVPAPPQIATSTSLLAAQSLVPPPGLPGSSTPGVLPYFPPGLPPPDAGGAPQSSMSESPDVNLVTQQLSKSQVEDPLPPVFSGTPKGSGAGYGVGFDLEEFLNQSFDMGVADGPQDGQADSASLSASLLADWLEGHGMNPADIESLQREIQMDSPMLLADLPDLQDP

For the compound `OC(CCN1CCCC1)(c1ccccc1)C1CCCCC1` (stereo not given), the inhibition in experiment [1] is 2.81%; in experiment [10], -3.18% (inactive); in experiment [11] it was -3.53% (inactive). This compound also had a score in experiment [2] of 1.52. Besides, in [3], the rescue above control stood at 0.33. In experiment [4], the cytochrome c release ratio came to 0.63. Besides, the inhibition of aggregation in experiment [5] was 69.2%. Further, the glutamate uptake change in experiment [6] amounted to 2.81%. Moreover, the aggregation suppression score in experiment [7] was determined as 1.66. For the same compound, the survival in experiment [8] is 7.33 (inactive). Besides, the fluorescence ratio is 1.04 (inactive) in [9] and 1.03 (inactive) in experiment [12]. Moreover, in experiment [13], the mean signal is 232 (inactive). Further, the luciferase signal in [14] is 44 AU (inactive). In addition, the z-score in [15] is -0.65 (inactive). Further, the log fold change Tl+ flux in the experiment on R275C/beta1 is 0.0416 (inactive); in the experiment with R275C/beta2Delta, -0.0288 (inactive); in the experiment with R275C/beta4 it was 0.068 (inactive); in the experiment with R275C/Slo1WT/beta2, -0.0137 (inactive).
Turning to `CCc1cccc2c3c([nH]c12)C(CC)(CC(=O)O)OCC3` (stereo not given), the inhibition in experiment [1] is 10.4%; in [10] it was 4.09% (inactive); in [11], -2% (inactive). In experiment [2], the score came to 1.08. In experiment [3], this compound yielded a rescue above control of -7.42. In [4], the cytochrome c release ratio is 0.88. The compound further showed an inhibition of aggregation in [5] of 57.6%. For the same compound, in experiment [6], the glutamate uptake change was -3.42%. This compound also showed an aggregation suppression score in [7] of 0.918. For the same compound, the survival in experiment [8] was 14.8 (inactive). The results for the fluorescence ratio in experiment [9] and in experiment [12] were 1.05 (inactive) and 1.02 (inactive), respectively. Also, the mean signal in experiment [13] was 230 (inactive). Further, the luciferase signal in experiment [14] was 164 AU (inactive). For the same compound, the z-score in [15] was 0.63 (inactive) and -0.035 (inactive). The log fold change Tl+ flux with R275C/beta1 was 0.127 (active); in the experiment on R275C/beta2Delta, 0.0673 (inactive); with R275C/beta4, 0.0823 (inactive); with R275C/Slo1WT/beta2, 0.0472 (inactive).
Turning to `Cc1ccccc1C(OCCN(C)C)c1ccccc1` (stereo not given), the inhibition in experiment [1] is -34.1%; in experiment [10], -10.4% (inactive) and -11.4% (inactive); in [11], -0.48% (inactive) and -2.76% (inactive). This compound also displayed a score in experiment [2] of 1.23. The compound further gave a rescue above control in experiment [3] of -6.28. Further, in [4], the cytochrome c release ratio worked out at 1.72. The same compound came in with an inhibition of aggregation in experiment [5] of 70.1%. Besides, in [6], the glutamate uptake change amounted to 36.2%. This compound also yielded an aggregation suppression score in [7] of 1.25. Also, the survival in experiment [8] was 11.9 (inactive). In addition, the fluorescence ratio is 0.78 (active) and 1.01 (inactive) in [9]; 0.88 (inactive) and 1.01 (inactive) in experiment [12]. Moreover, the mean signal in experiment [13] is 231 (inactive). For the same compound, the luciferase signal in experiment [14] was 40 AU (inactive). Further, the z-score in experiment [15] was -0.455 (inactive) and 0.28 (inactive) and 1.22 (inactive). Besides, the log fold change Tl+ flux in the experiment on R275C/beta1 is 0.0357 (inactive) and 0.0895 (inactive); with R275C/beta2Delta, 0.0594 (inactive) and 0.0469 (inactive); in the experiment with R275C/beta4 it was 0.0108 (inactive) and 0.0539 (inactive); with R275C/Slo1WT/beta2, 0.0116 (inactive) and 0.0357 (inactive).
Take `O=S(=O)(O)CCS`: the inhibition in experiment [1] was -57.1%; in [10] it was -2.27% (inactive); in [11], -2.76% (inactive). The score in experiment [2] was 1.3. Further, the rescue above control in [3] is -8.48. The cytochrome c release ratio in experiment [4] is 0.92. For the same compound, the inhibition of aggregation in experiment [5] is 75%. Also, the glutamate uptake change in experiment [6] was -0.24%. Besides, in experiment [7], the aggregation suppression score was found to be 1.35. Besides, the results for the fluorescence ratio in [9] and in experiment [12] were 0.73 (active) and 1 (inactive), respectively. Also, the mean signal in experiment [13] is 248 (inactive). Also, the luciferase signal in experiment [14] is 20 AU (inactive). Further, in [15], the z-score was 0.905 (inactive). In addition, the log fold change Tl+ flux in the experiment on R275C/beta1 is -0.0746 (inactive); with R275C/beta2Delta it was -0.00238 (inactive); with R275C/beta4 it was 0.0195 (inactive); in the experiment with R275C/Slo1WT/beta2 it was 0.0106 (inactive).
